Source: PubChem
Tau fluor cs = Counterscreen qHTS for Inhibitors of Tau Fibril Formation, Fluorescence Polarization | tau K18 P301L Alexa594 fluorescence, heparin fibrillization | actives 0.93% (n = 280,000) | AID 1463, 2008 | Potency, µM (titrated, usually from 57.7 µM), for inactives: top-dose activity change, negative = decrease; also: potency is read from the fitted curve at half-maximal effect; nearly all actives have a fitted effect of over 55% in size
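Human tau K18 P301L (15 uM unlabeled, 0.24 uM Alexa 594-labeled) in 100 mM sodium acetate pH 7 with 20 uM heparin, 6 hr at 37 C. ThT 30 uM added, 1 hr ambient; Alexa 594 FP and total fluorescence read at 555/632 nm.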
Tau fibril FP = qHTS for Inhibitors of Tau Fibril Formation, Fluorescence Polarization; Microtubule-associated protein tau (Homo sapiens), P10636; actives 0.39% (n = 280,000); Potency, µM (doses to about 57.7 µM), without a hit: top-dose activity, negative = inhibition, usual class: inhibitors; AID 1468, 2008; K18 P301L tau heparin fibrillization, Alexa594 FP, 6 h; also: potency is read from the fitted curve at half-maximal effect; nearly all actives have a fitted effect of over 55% in size
Target sequence (P10636 561-689 P618L limits assumed): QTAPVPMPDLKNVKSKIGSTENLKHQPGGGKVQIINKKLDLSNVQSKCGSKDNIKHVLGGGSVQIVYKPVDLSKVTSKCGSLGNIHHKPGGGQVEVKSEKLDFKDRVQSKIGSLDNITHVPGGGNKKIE
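Human tau K18 […] P301L fragment, 15 uM unlabeled plus 0.24 uM Alexa 594-labeled tau (final), with compound and 20 uM heparin in 100 mM sodium acetate pH 7; 6 hr at 37 C, then Alexa 594 FP read.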
NPSR antagonist = qHTS Assay for Antagonists of the Neuropeptide S Receptor: cAMP Signal Transduction; CHO-NPSR cells, cAMP TR-FRET, antagonist mode; Potency, µM (top dose mostly 38.3 µM), inactives show top-dose activity change, negative = inhibition, hits mostly inhibitors; actives 1% (n = 220,000); also: potency is read from the fitted curve at half-maximal effect; nearly all actives have a fitted effect of over 50% in size
Tau ThT inhib = qHTS for Inhibitors of Tau Fibril Formation, Thioflavin T Binding; recombinant tau K18 P301L, heparin-induced fibrillization, ThT fluorescence; Potency, µM (highest dose often 57.4 µM), without a hit: at the highest dose activity, negative = inhibition, actives largely listed as inhibitors; actives 2.1% (n = 270,000); AID 1460, 2008; also: potency is read from the fitted curve at half-maximal effect; nearly all actives have a fitted effect of over 55% in size
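ThT emission at 510 nm, taken 1 hr after adding 30 uM dye, quantifies aggregates formed when 20 uM heparin acts on human tau K18 P301L for 6 hr at 37 C.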
KDM4E inh = qHTS Assay for Inhibitors of Human Jumonji Domain Containing 2E (JMJD2E) | JMJD2E catalytic domain, FDH-coupled NADH fluorescence (FDH is formaldehyde dehydrogenase) | Potency, µM (titrated, usually from 57.1 µM), without a hit: at the top dose activity change, negative = inhibition, most hits filed as inhibitors | actives 1.6% (n = 230,000) | AID 2147, 2009; active = well fitted inhibition curve with a large enough effect, not every such curve was filed as active; inconclusive = small, poorly fitted or top-dose-only effect, or another doubt; inactive = no such curve, though single readings can be large or run the other way;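 also: potency is read from the fitted curve at half-maximal effect; 0% = wells with enzyme and -100% = buffer wells without enzyme; nearly all actives have a fitted effect of over 50% in size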
Target sequence (B2RXH2 1-337 limits assumed): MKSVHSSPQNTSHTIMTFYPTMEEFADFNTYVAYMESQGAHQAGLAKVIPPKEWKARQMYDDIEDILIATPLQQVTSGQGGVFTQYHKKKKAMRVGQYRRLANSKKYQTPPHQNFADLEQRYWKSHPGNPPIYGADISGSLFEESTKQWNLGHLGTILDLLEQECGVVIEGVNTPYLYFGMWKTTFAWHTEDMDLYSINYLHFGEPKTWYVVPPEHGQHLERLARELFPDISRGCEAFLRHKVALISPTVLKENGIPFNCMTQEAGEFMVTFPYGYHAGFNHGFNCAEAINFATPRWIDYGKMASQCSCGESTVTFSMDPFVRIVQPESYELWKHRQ
PNC assembly inh = High Content Assay for Compounds that inhibit the Assembly of the Perinucleolar Compartment | PC3M PTB-GFP, PNC prevalence imaging, 16 h; active compounds read low | activity change (PNC), negative = inhibition, % at 10 µM | actives 3.1% (n = 140,000) | AID 2417, 2010;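 active = readout at or below -70, meaning at least 70% loss of cells showing the perinucleolar compartment, a nuclear body marking cancer cells; inconclusive = readout between -30 and a set limit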;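 also: plate controls were DMSO wells for no effect and camptothecin positive control wells for full effect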
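PC3M cells stably expressing PTB-GFP, 750–1000 cells/well, treated 16 h at 37 °C with compound (23 nl of library stock), in duplicate. After paraformaldehyde fixation and Hoechst stain, imaged at 20x; PNC prevalence scored by image analysis.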
Active calls of the source: *; [ ] = another dose, or the depositor's remark. In the library only some 5.1% were active in any assay of this set; here they are far more common. Unless noted, calls follow the shape of the dose curve; as a rule, active = well fitted curve in the direction sought with a large enough effect; inconclusive = small, poorly fitted or top-dose-only effect, or another doubt; inactive = no such curve, though single readings can be large; an effect the other way counts as inactive or inconclusive. Unless noted, % is scaled to controls: 0 for no effect and ±100 for the full control effect.

How did Cc1nnc(SCc2ccccc2)c2cc3sccc3n12 do in these assays?
Tau fluor cs: -26%; Tau fibril FP: inconclusive; Tau ThT inhib: 22µM*

Results for Cc1noc(C)c1COc1ccc(C(=O)OCc2nnc(-c3ccc(Cl)cc3)o2)cc1 ?
Tau fluor cs: -20%; Tau fibril FP: 5%; NPSR antagonist: -26%[46.1 µM]; Tau ThT inhib: inconclusive; KDM4E inh: -2%; PNC assembly inh: -84*

Results for Cc1cccc(N(CC(=O)Nc2ccc(CC#N)cc2)S(C)(=O)=O)c1 ?
Tau fluor cs: 0%; Tau fibril FP: -9%; NPSR antagonist: -7%[46.1 µM]; Tau ThT inhib: -1%; KDM4E inh: 1%; PNC assembly inh: -84*

Results for N.N.O=C(O)C1(C(=O)O)CCC1.[Pt] ?
Tau fluor cs: -25%; Tau fibril FP: 2.8µM*; NPSR antagonist: -8%[46.1 µM]; Tau ThT inhib: 3.2µM*; KDM4E inh: 11µM*

How did O=C(/C(=C/O)N=Nc1ccccc1)c1ccncc1 do in these assays?
Tau fluor cs: -19%; Tau fibril FP: -3%; NPSR antagonist: inconclusive; Tau ThT inhib: 14µM*; KDM4E inh: -4%; PNC assembly inh: 4

How did Cc1cc(C)cc(C(=O)NCCc2sc(-c3ccc(F)cc3)nc2C)c1 do in these assays?
Tau fluor cs: -14%; Tau fibril FP: 3%; Tau ThT inhib: inconclusive

How did OC(C#CCN1CCCCC1)c1ccccc1 (centres undefined) do in these assays?
Tau fluor cs: -1%; Tau fibril FP: 3%; NPSR antagonist: 4%[46.1 µM]; Tau ThT inhib: -2%; KDM4E inh: 18%; PNC assembly inh: 10

What do the screens show for `Cc1ccc(S(=O)(=O)N2CCCC(C(=O)NC3=NCCS3)C2)cc1` (centres undefined)?
Tau fluor cs: -1%; Tau fibril FP: 3%; NPSR antagonist: -8%[46.1 µM]; Tau ThT inhib: 0%; KDM4E inh: -1%; PNC assembly inh: -103*

What do the screens show for `COc1ccc(S(=O)(=O)NCc2cccn2Cc2cc(C)ccc2C)cc1OC`?
Tau fluor cs: -16%; Tau fibril FP: 6%; Tau ThT inhib: -5%

What do the screens show for `Cc1ccc(-n2ncc(C(=O)Nc3ccc4c(c3)OCO4)c2C2CCN(C(=O)OC(C)(C)C)CC2)cc1`?
Tau fluor cs: 13µM*[quencher]; Tau fibril FP: -4%; Tau ThT inhib: inconclusive

How did CC1CCc2sc(NC(=S)NC(=O)c3ccccc3)c(C#N)c2C1 (centres undefined) do in these assays?
Tau fluor cs: -21%; Tau fibril FP: -12%; NPSR antagonist: -8%; Tau ThT inhib: inconclusive; KDM4E inh: -8%; PNC assembly inh: -80*

Results for CC1CCC(C(C)C)C(OC(=O)C2=C3c4ccccc4S(=O)(=O)N3CC2)C1 (centres undefined) ?
Tau fluor cs: -7%; Tau fibril FP: -5%; NPSR antagonist: 10µM*; Tau ThT inhib: -9%; KDM4E inh: inconclusive; PNC assembly inh: inconclusive

What do the screens show for `C=C(C)COc1ccc(-c2nc(N)ncc2Oc2ccccc2OC)c(O)c1`?
Tau fluor cs: inconclusive; Tau fibril FP: inconclusive; NPSR antagonist: inconclusive; Tau ThT inhib: 2%; KDM4E inh: 0%; PNC assembly inh: 37

What do the screens show for `CC1(C)Cc2c(C#N)c(OCC(=O)c3ccc(Cl)cc3)nc(-c3ccoc3)c2CO1`?
Tau fluor cs: 0%; Tau fibril FP: 2%; NPSR antagonist: -11%[46.1 µM]; Tau ThT inhib: -5%; KDM4E inh: inconclusive; PNC assembly inh: -94*

Results for COc1cccc(C(=O)Nc2ccc(NC(C)=O)cn2)c1 ?
Tau fluor cs: -3%; Tau fibril FP: -5%; NPSR antagonist: -10%[46.1 µM]; Tau ThT inhib: -3%; KDM4E inh: 9%; PNC assembly inh: -116*

What do the screens show for `CCOc1ccc(CNc2cccc(SC)c2)cc1`?
Tau fluor cs: -31%; Tau fibril FP: -37%; NPSR antagonist: -4%; Tau ThT inhib: 16µM*; KDM4E inh: -26%

Results for COc1ccc(-c2cn3c(n2)sc2cc(C(=O)Nc4cc(Cl)ccc4C)ccc23)cc1 ?
Tau fluor cs: -9%; Tau fibril FP: 0%; Tau ThT inhib: -11%

How did Cc1cccc(Nc2nnc(-c3ccc(C)c(S(=O)(=O)N4CCN(C)CC4)c3)c3ccccc23)c1 do in these assays?
Tau fluor cs: -24%; Tau fibril FP: 4%; Tau ThT inhib: 0%

Results for COc1ccc(Cl)cc1NC(=O)Cn1c(=O)n(Cc2ccco2)c(=O)c2cccnc21 ?
Tau fluor cs: -25%; Tau fibril FP: inconclusive; Tau ThT inhib: 10%

Results for CCC(C)C(=O)N1c2ccccc2C(=C2SC(C(=O)OC)=C(C(=O)OC)S2)C(=S)C1(C)C (centres undefined) ?
Tau fluor cs: inconclusive; Tau fibril FP: inconclusive; NPSR antagonist: 10µM*; Tau ThT inhib: 4µM*; KDM4E inh: -11%; PNC assembly inh: -26

What do the screens show for `O=S(=O)(/C(=C/c1ccc(C(F)(F)F)cc1)c1nc2ccccc2[nH]1)c1ccccc1`?
Tau fluor cs: -12%; Tau fibril FP: inconclusive; NPSR antagonist: 6.3µM*; Tau ThT inhib: 28µM*; KDM4E inh: -5%; PNC assembly inh: inconclusive

Results for S=C(Nc1ccc(Cl)c(Cl)c1)NC1CCCCC1 ?
Tau fluor cs: inconclusive; Tau fibril FP: inconclusive; NPSR antagonist: inconclusive; Tau ThT inhib: 5%; KDM4E inh: 5%; PNC assembly inh: inconclusive

What do the screens show for `COc1ccc(CCNC(=O)Cn2c(=O)nc(-c3ccccc3F)c3cc(Cl)ccc32)cc1OC`?
Tau fluor cs: -5%; Tau fibril FP: 0%; Tau ThT inhib: -5%

Results for O=C(Nc1nc(=O)[nH]s1)c1ccccc1 ?
Tau fluor cs: -5%; Tau fibril FP: -5%; NPSR antagonist: 0%; Tau ThT inhib: -9%; KDM4E inh: 2%

What do the screens show for `CCOc1ccccc1CNC(=O)CCc1cn(Cc2ccc(Cl)cc2)c2ccccc12`?
Tau fluor cs: -18%; Tau fibril FP: 4%; Tau ThT inhib: -7%
